# Laboratory results taken from the supplement of paper PMC9135407.
# Where a name gives a salt, the structure may show the parent alone. Among all 5,800 compounds or so, about 620 (11%) showed activity. Many of the other results were omitted from the sample, so actives are more common in it than they were. A number with no mark means an inactive call.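 The calls were made as follows: active = score above a cut-off or among the top three wells of a plate; in these data no inactive exceeds 0.85.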
# Test system: primary human hepatic stellate cells (donor 1)
# Assay: scaled lipid accumulation score (0 = DMSO-like, 1 = nortriptyline-like); higher = stronger HSC inactivation (lipid re-accumulation), active = hit call of the paper
# Conditions: 48 h
# [1] = library stock concentration: 1 mM
# [2] = library stock concentration: 10 mM
# [3] = library stock concentration: 3.33 mM
# [4] = library stock concentration: 400 uM
# [5] = library stock concentration: 2 mM
compound,measurement,setting,value
"CCCCCCCCC=CCC=CCC=CCCCC(=O)O [5(Z),8(Z),11(Z)-Eicosatrienoic Acid]",scaled lipid accumulation score,[1],0.072
OC[C@H]1NC[C@H](O)[C@@H](O)[C@@H]1O [1-Deoxynojirimycin hydrochloride],scaled lipid accumulation score,[2],≤ -0.07
CNC(=O)[C@H]1O[C@@H](n2cnc3c(NCc4cccc(I)c4)nc(Cl)nc32)[C@H](O)[C@@H]1O [Chloro-IB-MECA],scaled lipid accumulation score,[2],≤ -0.07
CNC(=O)[C@H]1O[C@@H](n2cnc3c(NCc4cccc(I)c4)nc(Cl)nc32)[C@H](O)[C@@H]1O,scaled lipid accumulation score,[2],0.019
Cc1cc(CS(=O)(=O)c2ccccc2)cc(OCc2ccc(CN3CCC[C@@H]3CO)cc2)c1 [listing 1 of 2 here],scaled lipid accumulation score,[2],1.03 (active)
Cc1cc(CS(=O)(=O)c2ccccc2)cc(OCc2ccc(CN3CCC[C@@H]3CO)cc2)c1 [listing 2 of 2 here],scaled lipid accumulation score,[3],≤ -0.009
CCCCC[C@H](O)/C=C/[C@@H]1[C@@H](CCCCCCC(=O)O)[C@H](O)C[C@H]1O [Prostaglandin F1.beta.],scaled lipid accumulation score,[1],≤ 0
COc1ccc2c3n(c(=NC(=O)c4cccnc4)nc2c1OC)CCN3,scaled lipid accumulation score,[4],≤ -0.005
same,scaled lipid accumulation score,[5],≤ -0.005
same,scaled lipid accumulation score,[2],≤ -0.005
CCCCC[C@H](O)/C=C/[C@H]1CC[C@@H](O)[C@@H]1C/C=C\CCCC(=O)O [11-deoxy Prostaglandin F2.beta.],scaled lipid accumulation score,[1],≤ 0
CCCCCCCCCCC1=C(C)C(=O)C(OC)=C(OC)C1=O [Decylubiquinone],scaled lipid accumulation score,library stock concentration: 15.5 mM,≤ -0.021
CCC1(C)OC(=O)N(C)C1=O (stereo not drawn),scaled lipid accumulation score,[2],≤ 0
CCN1CCN(Cc2ccc(Nc3ncc(F)c(-c4cc(F)c5nc(C)n(C(C)C)c5c4)n3)nc2)CC1 [Abemaciclib] [listing 1 of 2 here],scaled lipid accumulation score,library stock concentration: 80 uM,0.332
same,scaled lipid accumulation score,[4],0.55
same,scaled lipid accumulation score,[2],0.691
CCN1CCN(Cc2ccc(Nc3ncc(F)c(-c4cc(F)c5nc(C)n(C(C)C)c5c4)n3)nc2)CC1 [Abemaciclib] [listing 2 of 2 here],scaled lipid accumulation score,[5],0.882 (active)
CCN1CCN(Cc2ccc(Nc3ncc(F)c(-c4cc(F)c5nc(C)n(C(C)C)c5c4)n3)nc2)CC1.CS(=O)(=O)O,scaled lipid accumulation score,[3],0.963 (active)
same,scaled lipid accumulation score,[2],0.943 (active)
CC(=O)N[C@@H](CSC/C=C(\C)CCC=C(C)C)C(=O)O [N-Acetyl-S-geranyl-L-cysteine],scaled lipid accumulation score,[1],≤ -0.021
CCC(=O)O[C@H]1CC[C@H]2[C@@H]3CCc4cc(O)ccc4[C@H]3CC[C@]12C [Estradiol propionate],scaled lipid accumulation score,library stock concentration: 6.1 mM,0.254
same,scaled lipid accumulation score,[2],0.443
O=C1OC2(c3ccc(O)cc3Oc3cc(OS(=O)(=O)c4c(F)c(F)c(F)c(F)c4F)ccc32)c2ccccc21 (stereo not drawn) [Pentafluorobenzenesulfonyl fluorescein],scaled lipid accumulation score,[1],≤ 0
